Some test systems named below: SK-MEL-2 melanoma; EKVX NSCLC; SN12C renal; UO-31 renal; TK-10 renal; ACHN renal; CAKI-1 renal; A498 renal; CCRF-CEM leukemia; MOLT-4 leukemia; SR leukemia; RPMI-8226 leukemia; OVCAR-8 ovarian; OVCAR-5 ovarian; OVCAR-4 ovarian; SK-OV-3 ovarian; IGROV1 ovarian; OVCAR-3 ovarian; HS 578T breast; NCI/ADR-RES ovarian.
Experiment in all cases: NCI-60 one-dose screen, 48 h (100 = growth as untreated, 0 = no growth, -100 = all killed)
Common to all, as to conditions: 10 µM unless noted

This is part of a sample that, as a whole, favours compounds with a hit. Of some 83,000 tested, about 20% had one in any assay.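 Each cell line was grown in a 96-well plate and treated with one concentration of compound for 48 hours. Values below 10 were considered active.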 A number with no mark means an inactive call. Calls of active or inactive are those of the source.

In the case of `CCN1CCN(c2cc(C(=O)Nc3cccc(Nc4ccc5c(OC)cccc5n4)c3)cc(C(F)(F)F)c2)CC1`, the growth was 65.3% in the assay with SK-MEL-2 melanoma; 46.2% in the assay on EKVX NSCLC; 25.4% in the assay on SN12C renal; -8.51% (active) with UO-31 renal; 36% in the assay with TK-10 renal; 12.5% in the assay with ACHN renal. Also, the growth was 6.06% (active) in the assay on CAKI-1 renal; 57.6% with A498 renal; 6.94% (active) in the assay on CCRF-CEM leukemia; -14.5% (active) in the assay on MOLT-4 leukemia; -3.44% (active) with SR leukemia; 7.08% (active) in the assay with RPMI-8226 leukemia. For the same compound, the growth is 21.1% with OVCAR-8 ovarian; 54.8% in the assay with OVCAR-5 ovarian; 26.9% with OVCAR-4 ovarian; 54% in the assay with SK-OV-3 ovarian; 12.8% in the assay on IGROV1 ovarian; 33% in the assay on OVCAR-3 ovarian. For the same compound, the results for the growth in the assay on HS 578T breast and in the assay on NCI/ADR-RES ovarian were 34% and 9.7% (active), respectively.

On to `COc1ccc(C(=O)C2OC3=C(C(=O)CC(C)(C)C3)C2c2cccc(Oc3ccccc3)c2)cc1` (stereo not given), for which the growth is 93.4% with SK-MEL-2 melanoma; 85% in the assay on EKVX NSCLC; 89.5% in the assay on SN12C renal; 74% in the assay on UO-31 renal; 91.5% in the assay with TK-10 renal; 91.8% with ACHN renal. For the same compound, the growth was 81.7% with CAKI-1 renal; 62.9% in the assay on A498 renal; 84% with CCRF-CEM leukemia; 83.4% in the assay with MOLT-4 leukemia; 71.2% with SR leukemia; 85.7% with RPMI-8226 leukemia. For the same compound, the growth is 88.9% in the assay with OVCAR-8 ovarian; 97.6% in the assay on OVCAR-5 ovarian; 86.3% in the assay with OVCAR-4 ovarian; 91.4% in the assay on SK-OV-3 ovarian; 95.9% in the assay on IGROV1 ovarian; 103% in the assay with OVCAR-3 ovarian. Further, the growth was 93.4% in the assay on HS 578T breast and 92.7% in the assay with NCI/ADR-RES ovarian.

For `COc1cccc(/C=C/C(=O)/C=C(/C=C/c2cccc(OC)c2OC)OB(F)F)c1OC`, the growth in the assay with SK-MEL-2 melanoma is 110%; in the assay on EKVX NSCLC, 87.7%; in the assay on SN12C renal it was 43%; in the assay with UO-31 renal, 37.8%; in the assay with TK-10 renal, 68%; in the assay on ACHN renal it was 19.6%. In addition, the growth with CAKI-1 renal is 35.8%; in the assay on A498 renal it was 122%; with CCRF-CEM leukemia, 7.53% (active); with MOLT-4 leukemia, 9.58% (active); in the assay with SR leukemia it was 15.2%; with RPMI-8226 leukemia, 23.6%. Further, the growth is 16.7% with OVCAR-8 ovarian; 64% in the assay with OVCAR-5 ovarian; 50.7% in the assay with OVCAR-4 ovarian; 97% in the assay with SK-OV-3 ovarian; 33.7% in the assay with IGROV1 ovarian; 10.8% in the assay on OVCAR-3 ovarian. The growth in the assay on HS 578T breast was 38.3%; in the assay on NCI/ADR-RES ovarian, 19.6%.

With `CCCN1C(=O)N(CCC)C2C1NC(=S)N2/N=C/C=C/c1ccccc1OC` (stereo not given), the growth in the assay on SK-MEL-2 melanoma was 49.6%; in the assay on EKVX NSCLC, 51.5%; in the assay on SN12C renal it was 38.3%; in the assay on UO-31 renal, 39.5%; in the assay with TK-10 renal, 57.3%; with ACHN renal, 41.4%. The growth with CAKI-1 renal is 26.6%; in the assay with A498 renal it was -5.66% (active); with CCRF-CEM leukemia it was 10.1%; with MOLT-4 leukemia it was 27.6%; with SR leukemia, 22%; in the assay on RPMI-8226 leukemia, 19%. Besides, the growth is 12.2% with OVCAR-8 ovarian; 26.7% with OVCAR-5 ovarian; 55.2% with OVCAR-4 ovarian; 34.9% with SK-OV-3 ovarian; 30.6% in the assay on IGROV1 ovarian; -20.9% (active) with OVCAR-3 ovarian. The values for the growth with HS 578T breast and in the assay on NCI/ADR-RES ovarian were 9.95% (active) and 9.94% (active), respectively.

On to `C=C(C[n+]1ccccc1)[C@@H]1CC[C@]2(C(=O)OC)CC[C@]3(C)[C@H](CC[C@@H]4[C@@]5(C)CCC(=O)C(C)(C)[C@@H]5CC[C@]43C)[C@@H]12`, for which the growth in the assay with SK-MEL-2 melanoma is 89%; in the assay on EKVX NSCLC it was 93.4%; in the assay with SN12C renal it was 87.8%; in the assay on UO-31 renal it was 86.4%; with TK-10 renal, 102%; in the assay on ACHN renal, 95.4%. The growth in the assay on CAKI-1 renal was 83.5%; with A498 renal, 88.7%; in the assay on CCRF-CEM leukemia it was 82.6%; with MOLT-4 leukemia, 78.9%; in the assay with SR leukemia it was 84.8%; in the assay with RPMI-8226 leukemia, 52.3%. Besides, the growth in the assay on OVCAR-8 ovarian was 90.3%; in the assay on OVCAR-5 ovarian, 101%; in the assay with OVCAR-4 ovarian, 55%; in the assay with SK-OV-3 ovarian, 99%; with IGROV1 ovarian, 64.2%; with OVCAR-3 ovarian it was 58.9%. Also, the growth was 87.9% in the assay with HS 578T breast and 103% in the assay with NCI/ADR-RES ovarian.

Take `CCOC(=O)c1cnc2sc(-c3ccc(OC)cc3)nc2c1Cl`: the growth with SK-MEL-2 melanoma was 102%; in the assay on EKVX NSCLC it was 90.4%; with SN12C renal it was 102%; in the assay with UO-31 renal, 78.8%; in the assay on TK-10 renal, 145%; with ACHN renal it was 105%. Besides, the growth is 95% in the assay on CAKI-1 renal; 86.8% in the assay with A498 renal; 96.4% with CCRF-CEM leukemia; 97.3% in the assay with MOLT-4 leukemia; 96.8% in the assay on SR leukemia; 93.1% in the assay on RPMI-8226 leukemia. Besides, the growth in the assay on OVCAR-8 ovarian was 112%; in the assay on OVCAR-5 ovarian it was 118%; in the assay with OVCAR-4 ovarian it was 86.9%; in the assay on SK-OV-3 ovarian, 121%; with IGROV1 ovarian it was 102%; in the assay on OVCAR-3 ovarian, 108%. The growth with HS 578T breast was 89.3%; in the assay on NCI/ADR-RES ovarian, 90%.

`COc1ccc(N2C(=O)/C(=C/C(Cl)=C/c3ccc([N+](=O)[O-])cc3)SC2=S)cc1`: the growth in the assay on SK-MEL-2 melanoma was 37.4%; in the assay on EKVX NSCLC, -3.04% (active); in the assay with SN12C renal it was -3.33% (active); in the assay on UO-31 renal, -97.7% (active); in the assay on TK-10 renal, -26.7% (active); in the assay with ACHN renal, -68% (active). Moreover, the growth with CAKI-1 renal was 0.845% (active); with A498 renal, 63.2%; in the assay on CCRF-CEM leukemia it was 0.216% (active); in the assay on MOLT-4 leukemia, 2.36% (active); with SR leukemia it was -6.82% (active); with RPMI-8226 leukemia it was -9.98% (active). Further, the growth with OVCAR-8 ovarian is 6.6% (active); in the assay on OVCAR-5 ovarian, 10%; in the assay on OVCAR-4 ovarian, 10.4%; with SK-OV-3 ovarian, 40.8%; with IGROV1 ovarian, -52.7% (active); in the assay on OVCAR-3 ovarian, -57.6% (active). For the same compound, the growth is 26.3% in the assay with HS 578T breast and 8.97% (active) with NCI/ADR-RES ovarian.

As to `COc1cc(OCc2cccc(-c3ccc4c(c3)OCCO4)c2C)cc(OC)c1C=O`, the growth was 58.3% with SK-MEL-2 melanoma; 53.7% with EKVX NSCLC; 68.2% with SN12C renal; 51% in the assay with UO-31 renal; 43.4% in the assay on TK-10 renal; 48% with ACHN renal. Besides, the growth is 25.9% with CAKI-1 renal; -10.4% (active) with A498 renal; 59.1% in the assay on CCRF-CEM leukemia; 56.4% in the assay with MOLT-4 leukemia; 37.3% in the assay with SR leukemia; 29.6% in the assay on RPMI-8226 leukemia. In addition, the growth with OVCAR-8 ovarian is 70.4%; in the assay on OVCAR-5 ovarian, 68.7%; in the assay on OVCAR-4 ovarian, 35.9%; with SK-OV-3 ovarian, 93.2%; in the assay on IGROV1 ovarian, 68.1%; in the assay on OVCAR-3 ovarian it was 60.5%. The growth with HS 578T breast is 75.9%; with NCI/ADR-RES ovarian it was 70.4%.

(Values after PubChem BioAssay (NCI).)
